# Experimental data from the supplement of paper PMC8726507.
# Test system: Plasmodium falciparum NF54-HGL (transmission to Anopheles stephensi)
# Assay: percentage of barcode signal found in uninfected mosquitoes (transmission-blocking activity); higher = stronger blocking of transmission to mosquito, active = 80 or more
# Details: 10 µM; gametocyte preincubation time 24 h; readout time post-feed 8 days
# Procedure: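 The mixture was fed to Anopheles stephensi in 96-well plates as blood meals tagged with DNA-barcoded Asaia bacteria. Eight days later, mosquitoes were classed infected or uninfected by luminescence (mean + 5 SD of unfed controls). Barcodes were quantified by Luminex MagPlex-TAG in the pooled uninfected and infected Asaia cultures, background-corrected, and the score is % of barcode signal in uninfected mosquitoes = 100*Iu/(Iu+Ii).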
row,Structure (SMILES),percentage of barcode signal found in uninfected mosquitoes
1,CS(=O)(=O)Cc1nc2ccccc2oc1=O,80.3% (active)
2,CC(=O)NC[C@@H]1CN(c2ccc(N3CCOCC3)c(F)c2)C(=O)O1,4.01% (inactive)
3,CNC(=O)C1Cc2ccccc2N1C(=O)Cc1ccc(F)cc1 (stereo not given),27.5% (inactive)
4,O=C(c1cc2ccccc2o1)N1CCN(Cc2ccc3c(c2)OCO3)CC1,0.553% (inactive)
5,COc1ccc(-c2cc(NC(=O)c3ccc(F)cc3Cl)ccc2OC)cc1,-1.77% (inactive)
6,Clc1cccc(C(c2ccc(CN3CCNCC3)cc2)n2ccnc2)c1 (stereo not given),89.4% (active)
7,Cc1ccc(C(=O)Nc2ccc(S(=O)(=O)O)c3cc(S(=O)(=O)O)cc(S(=O)(=O)O)c23)cc1NC(=O)c1cccc(NC(=O)Nc2cccc(C(=O)Nc3cc(C(=O)Nc4ccc(S(=O)(=O)O)c5cc(S(=O)(=O)O)cc(S(=O)(=O)O)c45)ccc3C)c2)c1,32.8% (inactive)
8,COc1cc(NC(C)CCCN)c2ncccc2c1 (stereo not given),48.2% (inactive)
9,CCOc1ccc2cc(-c3nn(C(C)(C)C)c(N)c3C(N)=O)cnc2c1,71.5% (inactive)
10,CCCS(=O)(=O)N1CCC(CO)(Cc2ccccc2C(F)(F)F)CC1,39.3% (inactive)
11,COc1ccc(-c2cnc3ccc(NCc4ccc(S(N)(=O)=O)cc4)nn23)cn1,68.2% (inactive)
12,O=C1COCc2ccc(Br)cc2N1Cc1ccc(C(F)(F)F)cc1,22.4% (inactive)
13,CC1COC2(CCN(c3nc(=O)c4cc(C(F)(F)F)cc([N+](=O)[O-])c4s3)CC2)O1 (stereo not given),26.7% (inactive)
14,CC(=O)NC[C@H]1CN(c2ccc(N3CCSCC3)c(F)c2)C(=O)O1,24.7% (inactive)
15,Nc1ncc(-c2ccc(C(F)(F)F)nc2)cc1-c1ccc(C(F)(F)F)nc1,1.73% (inactive)
16,Brc1c(-c2ccc3c(c2)OCO3)nc2ncccn12,6.02% (inactive)
17,Cc1ccc(Oc2ccc(NC(=O)CNc3ccccc3N3CCCC3=O)cc2)cc1,53.3% (inactive)
18,Cc1nc2ccccn2c1C(=O)NCc1ccc(Cl)cc1,48.8% (inactive)
19,CC[C@H](CO)NCCN[C@H](CC)CO,24.2% (inactive)
20,NS(=O)(=O)c1cncc(-c2ccc3nccc(-c4cn[nH]c4)c3n2)c1,78.5% (inactive)
21,CCOC(=O)NC(=O)c1ccsc1NC(=O)c1nc2ccccc2s1,-0.298% (inactive)
22,O=C(NC1=NCCS1)c1sc2cc(F)ccc2c1Cl,5.7% (inactive)
23,O=C(NCCc1c[nH]c2ccccc12)c1cc2ccccc2oc1=O,-1.49% (inactive)
24,Cc1cc2nc(NC(=O)C(C)(C)C)nc(Cl)c2n1Cc1ccc(Cl)cc1,79.6% (inactive)
25,COc1ccccc1OCCCCn1c(C2CC2)nc2ccccc21,48.5% (inactive)

# Same assay, conditions: 20 µM; gametocyte preincubation time 24 h; readout time post-feed 8 days
row,Structure (SMILES),percentage of barcode signal found in uninfected mosquitoes
1,O=C(Nc1ccccc1)c1ccc(-c2cc3ccncc3cc2OC2CCNCC2)s1,82.7% (active)
2,O=C(C1CCN(c2cc(-n3cccc3)ncn2)CC1)N1CCc2ccccc2C1,26.4% (inactive)
3,COc1cc(OC)cc(C(=O)NCC2Cc3cc(Cl)cc(-c4ccncc4)c3O2)c1 (stereo not given),1.01% (inactive)
4,CC(C(=O)N1CCCC1)N1CCN(S(=O)(=O)c2ccc(C(C)(C)C)cc2)CC1 (stereo not given),0.922% (inactive)
5,Cc1ccc(-c2cc(C(=O)Nc3cccnc3)c3cc(Br)ccc3n2)cc1,42.5% (inactive)
6,CC(C)(C)n1nc(Cc2ccc(F)c(Cl)c2)c2c(N)ncnc21,10.3% (inactive)
7,O=C(Nc1nnc(S)s1)c1cc(Br)ccc1Cl,18.9% (inactive)
8,COc1cc(C2=NCCN2)cc2cc(-c3ccc(C4=NCCN4)cc3)oc12,95.1% (active)
9,CCCn1c(NC(=O)c2ccc3ccccc3n2)nc2ccccc21,56.6% (inactive)
10,Cc1ccc2nc(C)c(-c3ccn(Cc4ccccc4)n3)n2c1,71.6% (inactive)
11,Cc1cc(C)nc(-n2nc(C)cc2Nc2ccccc2)n1,80.5% (active)
12,CCOC(=O)c1noc(N)c1-c1ccccc1,25.4% (inactive)
13,Nc1ncnc2c1c(-c1cnc3ccccc3c1)nn2CC1CCNCC1,-2.55% (inactive)
14,O=C(N[C@H](Cc1ccccc1)C(=O)Nc1ccccc1N1CCOCC1)c1cccs1,13.5% (inactive)
15,CC(C)(CN)c1nc(-c2ccc(Cl)c(O)c2)c(-c2ccnc(N)n2)[nH]1,80.9% (active)
